Drawing on PubChem BioAssay (NCI), this text covers growth inhibition for 8 compounds.

About 79,000 compounds went through this panel and 15% of them were active in at least one assay; those are over-represented in the sample as a whole. Values without a mark were called inactive. Activity calls are given as the source filed them. Rule as the data show it: active = growth inhibition above about 70%; inactive = the rest.

Assay [1] can be described thus: NCI Yeast Anticancer Drug Screen. Data for the rad50 strain (AID 155).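 Also: 0% = growth of vehicle-only cultures of the same strain.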 The following applies: S. cerevisiae rad50 strain growth inhibition; at 50.0 µM; stronger effect = higher value. Put shortly: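 Relative growth inhibition (compound vs vehicle) was measured in yeast with a defined repair-gene alteration.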
Assay [2] can be described thus: NCI Yeast Anticancer Drug Screen. Data for the mec2-1 strain (AID 157). The conditions noted are these: S. cerevisiae mec2-1 strain, at 50.0 µM, stronger effect = higher value. Put shortly:
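Growth inhibition is read against vehicle-treated controls after compound exposure of the mec2-1 yeast strain, which is defective in DNA damage repair or cell cycle control.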

A short description of assay [3]: NCI Yeast Anticancer Drug Screen. Data for the sgs1 mgt1 strain (AID 161).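 Also: 0% = growth of cultures given vehicle only.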 The following applies: S. cerevisiae sgs1 mgt1 strain, at 50.0 µM, stronger effect = higher value. In outline:
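This yeast growth screen uses a strain with defined DNA-repair lesions; compound-treated growth is compared with vehicle-treated growth.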

Assay [4] can be described thus: NCI Yeast Anticancer Drug Screen. Data for the cln2 rad14 strain (AID 165).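 Also: 0% = growth equal to vehicle treated cultures.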 The following applies: S. cerevisiae cln2 rad14 strain, at 50.0 µM, stronger effect = higher value. Put shortly: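 Growth inhibition, relative to vehicle-treated controls, is the read-out. The test organism is a yeast strain with defined genetic alterations, cln2 rad14.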
Assay [5] in a line: NCI Yeast Anticancer Drug Screen. Data for the bub3 strain (AID 167). The following applies: S. cerevisiae bub3 mutant strain, at 50.0 µM, stronger effect = higher value. In outline:
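Screening used yeast with an engineered genetic alteration affecting cell cycle control. Compound-exposed cultures were compared with vehicle cultures, and reduced growth was taken as inhibition.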

A short description of assay [6]: NCI Yeast Anticancer Drug Screen. Data for the mlh1 rad18 strain (AID 175). The following applies: S. cerevisiae mlh1 rad18 strain growth inhibition; at 50.0 µM; stronger effect = higher value. In outline:
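Cells of a genetically altered yeast strain, deficient in DNA damage repair, were treated with compound. Their growth was then compared with that of vehicle-treated cultures to give inhibition.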

With `Cc1ccc(/C=N/Nc2nncc3ccccc23)s1`, the growth inhibition in assay [1] is 14.8%; in assay [2], 16.1%; in assay [3], 16.7%; in assay [4] it was 21.2%; in assay [5] it was 21.7%; in assay [6], 38.5%.

As to `Cc1ccc(/C=N/Nc2cnccn2)s1`, the growth inhibition in assay [1] was -30.9%; in assay [2], -25.2%; in assay [3] it was -30.9%; in assay [4], 15.2%; in assay [5], -41.2%; in assay [6] it was -9.3%.

With `COc1ccc2c(=O)c(-c3cc4c(cc3OC)OCO4)coc2c1`, the growth inhibition was -26.5% in assay [1]; -30.9% in assay [2]; -11.3% in assay [3]; -3.1% in assay [4]; -56.4% in assay [6].

In the case of `NC(=S)NS(=O)(=O)c1ccc(N)cc1`, the growth inhibition in assay [1] is -24.6%; in assay [2], -38.2%; in assay [3] it was -6%; in assay [4], 4.35%; in assay [5], -16.4%; in assay [6], 8.3%.

Turning to `CCCCN1CCNCC1`, the growth inhibition was 10.1% in assay [1], -1.95% in assay [2] and -2.55% in assay [6].

`O=C(O)CCNC(=O)c1ccccc1`: the growth inhibition in assay [1] is -6.2%; in assay [2] it was -7.4%; in assay [3], -20%; in assay [5], 7.95%; in assay [6], -12.8%.

With `CC1CC2(OC2C)C(=O)OC2CCN(C)C/C=C(/COC(=O)C1(C)O)C2=O` (stereo unspecified), the growth inhibition in assay [1] was 2.3%; in assay [2] it was 7.05%; in assay [3], 20.9%; in assay [4] it was 4.85%; in assay [6] it was -52%.

For the compound `CC(C)/C(Cl)=N/OC(=O)Nc1cccc(C(F)(F)F)c1`, the growth inhibition in assay [1] is 35.7%; in assay [2] it was 38.3%; in assay [3], 85% (active); in assay [4], 24.8%; in assay [6], -91.7%.
